# Source: PubChem BioAssay (Tox21)
# Results filed as inconclusive are left out. Values without a mark were called inactive. The source made the active and inactive calls. Calls follow the shape of the dose curve; as a rule, active = well fitted curve in the direction sought with a large enough effect in the repeat runs; inconclusive = weak or mixed curves; inactive = no such curve, though single readings can be large; an effect the other way counts as inactive or inconclusive.
# Test system: not listed separately
# Test: Caspase-3/7 induction in HepG2 cells by small molecules, qHTS cell viability counter screen (AID 1346981); also: nearly all actives have a fitted effect of over 30% in size
# Settings: CellTiter-Fluor fluorescence, 17 h; series mostly up to 92.4 µM; activity change, negative = cytotoxicity: at the top concentration
# How it was run: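 Wild-type HepG2 cells (2,000/well) were allowed to settle for 5 hr at 37 C, 5% CO2, then dosed with compounds in DMSO by pin transfer. After 16 hr at 37 C, CellTiter-Fluor was added and fluorescence read 1 hr later.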
# % is scaled to controls: 0 for no effect and ±100 for the full control effect.
row,Compound,"activity change, negative = cytotoxicity"
1,CCCCCCCCS,5.76%
2,CNc1ccccc1,2.88%
3,CCCCOC(=O)CC#N,-2.21%
4,CC(Cc1ccccc1)(NC(=O)CN)c1ccccc1 (stereo unspecified),-5.69% [at 42.5 µM]
5,CCCN(C1CCN(C(=O)C2CCNCC2)CC1)[C@@H]1CCc2ccc(OC)cc2C1,-1.73%
6,CCOC(OCC)OCC,6.54%
7,CCC(=O)O[C@]1(C(=O)COC)[C@@H](C)C[C@H]2[C@@H]3CCC4=CC(=O)C=C[C@]4(C)C3(F)[C@@H](O)C[C@@]21C (stereo partly specified),0.44% [at 42.5 µM]
8,NC(=O)c1cc[n+](CC2=C(C(=O)[O-])N3C(=O)[C@@H](NC(=O)Cc4cccs4)[C@H]3SC2)cc1,-6.17% [at 42.5 µM]
9,CC(CC(C#N)(c1ccccc1)C(C)C)N(C)C (stereo unspecified),-0.789% [at 42.5 µM]
10,CC1(C)C(=O)NC(=O)N1CO,1.21%
11,CC(=O)c1cccnc1,1.05%
12,N#CCCCC(C#N)CCC#N (stereo unspecified),3.8%
13,O=C(O)c1cc(C(=O)O)c(C(=O)O)cc1C(=O)O,-2.33%
14,FC1(F)C(F)(F)C(F)(F)C2(F)C(F)(C1(F)F)C(F)(F)C(F)(F)C1(F)C(F)(F)C(F)(F)C(F)(F)C(F)(F)C12F (stereo unspecified),8.79%
15,CC(=O)CC/C=C(\C)CC/C=C(\C)CC/C=C(\C)CCC=C(C)C,3.44% [at 42.5 µM]
16,CC(C)(O)C(=O)O,3.82%
17,CCCCCCCCCCCCSC#N,0.924%
18,O=[N+]([O-])c1cccc(I)c1,2.28%

row,Compound,"activity change, negative = cytotoxicity"
1,CCOC(=O)CC(O)(CC(=O)OCC)C(=O)OCC,8.2%
2,CC(C)CCCCCCCOC(=O)c1ccc(C(=O)OCCCCCCCC(C)C)c(C(=O)OCCCCCCCC(C)C)c1,-1.85%
3,Nc1ccc(F)cc1F,-0.842%
4,O=C(O)c1ccccc1-n1cc(C(=O)O)c(=O)c2cc(Nc3c(F)cc(F)cc3Cl)c(Cl)cc21,3.22%
5,CCCc1nc(C)c2c(=O)[nH]c(-c3cc(S(=O)(=O)N4CCN(CC)CC4)ccc3OCC)nn12,-0.701% [at 42.5 µM]
6,COc1ccc(/C(C)=C/C(=O)O)c(OC)c1,6.23% [at 42.5 µM]
7,[O-][n+]1ccc(Cl)cc1,0.284%
8,CCOc1ccc(NC(C)=O)cc1N,-1.62%
9,Oc1ccc(Oc2ccccc2)cc1,-0.8%
10,CS(C)=O,0.729%
11,Cc1nc2sccn2c(=O)c1CCN1CCC(=C(c2ccc(F)cc2)c2ccc(F)cc2)CC1,-6.18% [at 42.5 µM]
12,CC1(C)[C@@H]2CC[C@]3(C2)[C@@H]1C(=O)CCC3(C)C,-0.205%
13,Cc1cccc(C)c1NC(=O)CN1CCCC1,1.24% [at 42.5 µM]
14,CCCCCCCCCCCC(=O)OCC,1.75%
15,O=C1C=CCCC1,-5.68%
16,CCCCOC(=O)C(C)Oc1ccc(Oc2ccc(C(F)(F)F)cn2)cc1 (stereo unspecified),-1.3%
17,N#C[C@@H]1CC(F)(F)CN1C(=O)CNC1CC2CCC(C1)N2c1ncccn1 (stereo partly specified),-0.947%

# Target: Nuclear receptor subfamily 1 group I member 2 (Homo sapiens) (UniProt O75469)
# Test: Human pregnane X receptor (PXR) small molecule agonists, qHTS assay (AID 1346982); also: nearly all actives have a fitted effect of over 35% in size; also: potency is read from the fitted curve at half-maximal effect
# Settings: PXR-Luc HepG2, CYP3A4 luciferase reporter, 24 h; series mostly up to 92.4 µM; activation: at the top concentration
# How it was run: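 PXR-Luc HepG2 cells (CYP3A4 promoter-driven luciferase) were seeded in medium with 5% charcoal-stripped FBS, left 5 hr at 37 C, then exposed to compounds in DMSO for 24 hr. Luminescence was read after ONE-Glo addition.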
# Sequence of Nuclear receptor subfamily 1 group I member 2 (Homo sapiens) (O75469 whole entry, looked up): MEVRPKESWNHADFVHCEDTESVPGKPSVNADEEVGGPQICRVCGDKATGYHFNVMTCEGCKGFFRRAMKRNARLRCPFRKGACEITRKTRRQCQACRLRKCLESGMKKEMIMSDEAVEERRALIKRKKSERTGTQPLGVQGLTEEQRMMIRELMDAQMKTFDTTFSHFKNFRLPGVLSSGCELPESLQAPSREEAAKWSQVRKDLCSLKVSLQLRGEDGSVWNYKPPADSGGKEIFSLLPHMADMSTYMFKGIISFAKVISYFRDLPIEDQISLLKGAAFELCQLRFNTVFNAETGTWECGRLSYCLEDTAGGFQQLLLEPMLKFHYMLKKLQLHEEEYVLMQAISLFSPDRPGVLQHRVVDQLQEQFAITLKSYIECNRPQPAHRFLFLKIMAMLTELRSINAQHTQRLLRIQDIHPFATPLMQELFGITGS
Compound,activation,Potency
CCCCCCCCS,11%,–
CNc1ccccc1,0.909%,–
CCCCOC(=O)CC#N,22.5%,–
O=C1c2ccccc2C(=O)c2c1ccc(O)c2O,-2.16% [at 42.5 µM],–
CCCN(C1CCN(C(=O)C2CCNCC2)CC1)[C@@H]1CCc2ccc(OC)cc2C1,17.7%,–
CCOC(OCC)OCC,8.71%,–
CCC(=O)O[C@]1(C(=O)COC)[C@@H](C)C[C@H]2[C@@H]3CCC4=CC(=O)C=C[C@]4(C)C3(F)[C@@H](O)C[C@@]21C (stereo partly specified),–,16.8 µM (active)
COC(=O)Cc1cccc2ccccc12,11.5%,–
NC(=O)c1cc[n+](CC2=C(C(=O)[O-])N3C(=O)[C@@H](NC(=O)Cc4cccs4)[C@H]3SC2)cc1,-6.07% [at 42.5 µM],–
CC(CC(C#N)(c1ccccc1)C(C)C)N(C)C (stereo unspecified),22.5% [at 42.5 µM],–
CC1(C)C(=O)NC(=O)N1CO,-13.9%,–
CC(=O)c1cccnc1,4.94%,–
N#CCCCC(C#N)CCC#N (stereo unspecified),-5.76%,–
O=C(O)c1cc(C(=O)O)c(C(=O)O)cc1C(=O)O,-0.258%,–
FC1(F)C(F)(F)C(F)(F)C2(F)C(F)(C1(F)F)C(F)(F)C(F)(F)C1(F)C(F)(F)C(F)(F)C(F)(F)C(F)(F)C12F (stereo unspecified),6.78%,–
CC(=O)CC/C=C(\C)CC/C=C(\C)CC/C=C(\C)CCC=C(C)C,–,23.7 µM (active)
CC(C)(O)C(=O)O,4.15%,–
CCCCCCCCCCCCSC#N,20%,–

Compound,activation,Potency
O=[N+]([O-])c1cccc(I)c1,-0.306%,–
CCOC(=O)CC(O)(CC(=O)OCC)C(=O)OCC,-6.34%,–
CC(C)CCCCCCCOC(=O)c1ccc(C(=O)OCCCCCCCC(C)C)c(C(=O)OCCCCCCCC(C)C)c1,–,19 µM (active)
Nc1ccc(F)cc1F,6.43%,–
O=C(O)c1ccccc1-n1cc(C(=O)O)c(=O)c2cc(Nc3c(F)cc(F)cc3Cl)c(Cl)cc21,-6.89%,–
COc1ccc(/C(C)=C/C(=O)O)c(OC)c1,-2.41% [at 42.5 µM],–
[O-][n+]1ccc(Cl)cc1,-8.18%,–
CCOc1ccc(NC(C)=O)cc1N,–,31.1 µM (active)
Oc1ccc(Oc2ccccc2)cc1,–,46.1 µM (active)
CS(C)=O,-13.1%,–
Cc1nc2sccn2c(=O)c1CCN1CCC(=C(c2ccc(F)cc2)c2ccc(F)cc2)CC1,20% [at 42.5 µM],–
CC1(C)[C@@H]2CC[C@]3(C2)[C@@H]1C(=O)CCC3(C)C,–,9.69 µM (active)
Cc1cccc(C)c1NC(=O)CN1CCCC1,4.46% [at 42.5 µM],–
CC1=CC(=C(c2ccc(N)cc2)c2ccc(N)cc2)C=CC1=N,-7.87% [at 8.39 µM],–
CCCCCCCCCCCC(=O)OCC,-12.1%,–
O=C1C=CCCC1,-4.9%,–
CCCCOC(=O)C(C)Oc1ccc(Oc2ccc(C(F)(F)F)cn2)cc1 (stereo unspecified),-7.54%,–
N#C[C@@H]1CC(F)(F)CN1C(=O)CNC1CC2CCC(C1)N2c1ncccn1 (stereo partly specified),1.41%,–
